The text below walks through data of PubChem BioAssay AID504340 (NMMLSC, 2011).

A number with no mark means an inactive call. Activity calls are given as the source filed them.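 Rule for the calls: active = GFP response above 150% of the DMSO control; inconclusive = Under 70 cell events counted for a yeast strain; inactive = the rest.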

The test can be described thus: yeast TOR pathway CIT2-GFP reporter retest – flow cytometry, third cherry pick, single plex, confirmation (AID 504340).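 Note: median GFP fluorescence over all cells with no mother versus daughter split; sample signal as a ratio to the plate DMSO mean so 100% equals DMSO.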 The following applies: S. cerevisiae CIT2-GFP strain, 3 h, at 10 µM, hits give high values.
As to `O=C(N/N=C/c1ccccc1F)c1cccc2ccccc12`, the GFP response vs DMSO is 104%.

Turning to `O=C(/C=C/Nc1cccc(O)c1)c1ccccc1`, the GFP response vs DMSO was 111%.

Take `Cc1cc(C)c2ccc(C(=O)O)nc2c1O`: the GFP response vs DMSO was 88%.

On to `OCCNc1ncnc2ccc(Br)cc12`, for which the GFP response vs DMSO is 109%.

For the compound `CCCC(=O)Nn1cnc2c(c1=O)C1(CCCCC1)Cc1ccccc1-2`, the GFP response vs DMSO is 94.5%.

`Cc1ccc(NC(=O)O/N=C2\CCCCC2c2ccc([N+](=O)[O-])cc2[N+](=O)[O-])cc1` (centres undefined): the GFP response vs DMSO is 106%.

Take `COC(=O)COc1c(Cl)cc(Cl)c2ccc(C)nc12`: the GFP response vs DMSO was 106%.

On to `CC1=CN2C(=N)/C(=C/c3ccc([N+](=O)[O-])o3)C(=O)N=C2S1`, for which the GFP response vs DMSO is 1030% (active).

On to `COc1ccccc1-c1cc(C(F)(F)F)nc(S(=O)(=O)CCCC(=O)O)n1`, for which the GFP response vs DMSO was 111%.

As for `CCN(CC)c1ncnc2ccc(Br)cc12`, the GFP response vs DMSO was 97.7%.

Regarding `Nc1ncnc(Nc2cc(Cl)cc(Cl)c2)c1[N+](=O)[O-]`, the GFP response vs DMSO was 97.7%.

Consider `Nc1cccc2c1C(=O)c1ccc(Cl)cc1C2=O`, for which the GFP response vs DMSO is 107%.

Turning to `CCC(=O)Nn1cnc2c(c1=O)C1(CCCCC1)Cc1ccccc1-2`, the GFP response vs DMSO is 99.3%.

For the compound `CC1=NNC(=O)/C1=C\c1cn(-c2ccccc2)nc1-c1ccc(F)cc1`, the GFP response vs DMSO is 124%.

For the compound `C/C(=C\C(=O)c1ccc(C)cc1)Nc1cccc(O)c1`, the GFP response vs DMSO was 103%.

In the case of `Cc1cccc(Nc2cc(=O)[nH]c(=O)[nH]2)c1`, the GFP response vs DMSO was 94.5%.

For the compound `Nc1cc(C(=O)O)c(N)c2c1C(=O)c1ccccc1C2=O`, the GFP response vs DMSO was 94.5%.

For the compound `Cn1c(=O)c2c(n3cnnc13)-c1ccccc1CC21CCCC1`, the GFP response vs DMSO was 106%.

Consider `OCCN1CCN(c2ncnc3ccc(Br)cc23)CC1`, for which the GFP response vs DMSO is 101%.

As to `CC(=O)Nc1ccc(-c2nc3ccccc3o2)cc1`, the GFP response vs DMSO was 99.3%.

Consider `C/C(=C\C(=O)c1ccccc1)Nc1cccc(O)c1`, for which the GFP response vs DMSO was 99.3%.

For `COCCNc1nc(N)c([N+](=O)[O-])c(Nc2ccc(F)cc2)n1`, the GFP response vs DMSO is 101%.

In the case of `CNc1nc(N)c([N+](=O)[O-])c(Nc2ccccc2OC)n1`, the GFP response vs DMSO is 168% (active).

As for `Oc1c(Cl)cc(Cl)c2cccnc12`, the GFP response vs DMSO is 142%.

Turning to `COc1cccc2c(Cl)c(CCCl)c(C)nc12`, the GFP response vs DMSO was 111%.

Take `C=CCNc1ncnc2ccc(Br)cc12`: the GFP response vs DMSO is 101%.

For the compound `CS(=O)(=O)Oc1ccc(Br)c2cccnc12`, the GFP response vs DMSO is 103%.

With `O=C(N/N=C/c1ccccc1)c1cccc2ccccc12`, the GFP response vs DMSO was 97.7%.

Consider `C=CCNc1ncnc2ccccc12`, for which the GFP response vs DMSO is 103%.

In the case of `Oc1ccc(Cl)c2cccnc12`, the GFP response vs DMSO is 103%.

Turning to `Cc1cccc(Nc2cc(=O)[nH]c(=O)[nH]2)c1C`, the GFP response vs DMSO was 96.1%.

For the compound `C[n+]1cccc2cccc([O-])c21`, the GFP response vs DMSO was 103%.

`C/C(=C\C(=O)c1ccccc1)Nc1ccc(O)cc1`: the GFP response vs DMSO is 103%.

Take `CCC(C)Nc1nc(N)c([N+](=O)[O-])c(Nc2ccccc2OC)n1` (centres undefined): the GFP response vs DMSO is 114%.

Consider `O=C(Nc1ccccc1)O/N=C1/CCCc2occc21`, for which the GFP response vs DMSO was 103%.

As for `CC(=O)NC(C)c1cc(Cl)c2cccnc2c1O` (centres undefined), the GFP response vs DMSO is 97.7%.

`Cc1ccc2c(C)ccc(O)c2n1`: the GFP response vs DMSO was 106%.

For `O=C(O)c1ccc(C=NNC(=O)c2cccc3ccccc23)cc1`, the GFP response vs DMSO was 106%.

Take `NC(=O)c1ccnc2c(O)cccc12`: the GFP response vs DMSO was 101%.
